# Reference: the supplement of paper PMC8728848
# The entries come from a sample that favours the strongest signals as a whole.
# What was measured:
# Assay in all cases: glycan array binding signal (z-score within array); higher = stronger binding
# Conditions in all cases: glycan notation: IUPAC condensed, linker removed
# [1] = molecular target: Gal3S(b1-4)Glc
# Method in brief: (§1)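 From the Consortium for Functional Glycomics database, 3228 arrays were curated, keeping only those whose protein sequence was available. Binding is given as a within-array Z-score averaged across arrays sharing a protein sequence and across linkers. Negative Z-scores can be read as non-binding.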
# [2] = molecular target: Glc(a1-4)Glc(a1-4)Glc(a1-4)Glc
# Method in brief: as §1
# [3] = molecular target: GlcNAc(b1-2)[GlcNAc(b1-6)]Man(a1-6)[GlcNAc(b1-2)Man(a1-3)]Man(b1-4)GlcNAc(b1-4)[Fuc(a1-6)]GlcNAc
# Method in brief: as §1
# [4] = molecular target: GlcNAc(b1-3)Gal(b1-4)GlcNAc(b1-2)[GlcNAc(b1-3)Gal(b1-4)GlcNAc(b1-6)]Man(a1-6)[GlcNAc(b1-3)Gal(b1-4)GlcNAc(b1-2)Man(a1-3)]Man(b1-4)GlcNAc(b1-4)GlcNAc
# Method in brief: as §1
# [5] = molecular target: GlcNAc(b1-3)Gal(b1-4)GlcNAc(b1-3)Gal(b1-4)GlcNAc(b1-2)Man(a1-3)[GlcNAc(b1-3)Gal(b1-4)GlcNAc(b1-3)Gal(b1-4)GlcNAc(b1-2)Man(a1-6)]Man(b1-4)GlcNAc(b1-4)GlcNAc
# Method in brief: as §1
# [6] = molecular target: GlcNAc(b1-3)Gal(b1-4)GlcNAc(b1-3)Gal(b1-4)GlcNAc(b1-2)[GlcNAc(b1-3)Gal(b1-4)GlcNAc(b1-3)Gal(b1-4)GlcNAc(b1-6)]Man(a1-6)[GlcNAc(b1-3)Gal(b1-4)GlcNAc(b1-3)Gal(b1-4)GlcNAc(b1-2)Man(a1-3)]Man(b1-4)GlcNAc(b1-4)[Fuc(a1-6)]GlcNAc
# Method in brief: as §1
# [7] = molecular target: GlcNAc(b1-3)Gal(b1-4)GlcNAc(b1-3)Gal(b1-4)GlcNAc(b1-3)Gal(b1-4)GlcNAc(b1-2)Man(a1-3)[GlcNAc(b1-3)Gal(b1-4)GlcNAc(b1-3)Gal(b1-4)GlcNAc(b1-3)Gal(b1-4)GlcNAc(b1-2)Man(a1-6)]Man(b1-4)GlcNAc(b1-4)[Fuc(a1-6)]GlcNAc
# Method in brief: as §1
# [8] = molecular target: GlcNAc(b1-3)Gal(b1-4)GlcNAc(b1-3)Gal(b1-4)GlcNAc(b1-3)Gal(b1-4)GlcNAc(b1-2)[GlcNAc(b1-3)Gal(b1-4)GlcNAc(b1-3)Gal(b1-4)GlcNAc(b1-3)Gal(b1-4)GlcNAc(b1-6)]Man(a1-6)[GlcNAc(b1-3)Gal(b1-4)GlcNAc(b1-3)Gal(b1-4)GlcNAc(b1-3)Gal(b1-4)GlcNAc(b1-2)Man(a1-3)]Man(b1-4)GlcNAc(b1-4)[Fuc(a1-6)]GlcNAc
# Method in brief: as §1
# [9] = molecular target: GlcNAc(b1-3)GalNAc
# Method in brief: as §1
# [10] = molecular target: GlcNAc(b1-3)[GlcNAc(b1-4)][GlcNAc(b1-6)]GlcNAc
# Method in brief: as §1
# [11] = molecular target: Man(a1-2)Man(a1-3)[Man(a1-2)Man(a1-6)]Man(a1-6)[Man(a1-2)Man(a1-2)Man(a1-3)]Man
# Method in brief: as §1
# [12] = molecular target: Neu5Ac(a2-3)Gal(b1-3)[Fuc(a1-4)]GlcNAc
# Method in brief: as §1
# [13] = molecular target: Neu5Ac(a2-3)Gal(b1-4)GlcNAc(b1-2)Man(a1-3)[Neu5Ac(a2-3)Gal(b1-4)GlcNAc(b1-2)Man(a1-6)]Man(b1-4)GlcNAc(b1-4)GlcNAc
# Method in brief: as §1
# [14] = molecular target: Neu5Ac(a2-3)Gal(b1-4)GlcNAc(b1-2)[Neu5Ac(a2-3)Gal(b1-4)GlcNAc(b1-6)]Man(a1-6)[Neu5Ac(a2-3)Gal(b1-4)GlcNAc(b1-2)Man(a1-3)][GlcNAc(b1-4)]Man(b1-4)GlcNAc(b1-4)GlcNAc
# Method in brief: as §1
# [15] = molecular target: Neu5Ac(a2-3)Gal(b1-4)[Fuc(a1-3)]GlcNAc(b1-3)Gal(b1-4)[Fuc(a1-3)]GlcNAc(b1-3)Gal(b1-4)[Fuc(a1-3)]GlcNAc
# Method in brief: as §1
# [16] = molecular target: Neu5Ac(a2-3)Gal(b1-4)[Fuc(a1-3)]GlcNAc(b1-6)[Gal(b1-3)]GalNAc
# Method in brief: as §1
# [17] = molecular target: Neu5Ac(a2-6)Gal(b1-4)GlcNAc(b1-2)[Neu5Ac(a2-6)Gal(b1-4)GlcNAc(b1-4)]Man(a1-3)[GlcNAc(b1-4)][Neu5Ac(a2-6)Gal(b1-4)GlcNAc(b1-4)Man(a1-6)]Man(b1-4)GlcNAc(b1-4)GlcNAc
# Method in brief: as §1
# [18] = molecular target: Neu5Ac(a2-6)Gal(b1-4)GlcNAc(b1-3)Gal(b1-4)GlcNAc(b1-3)Gal(b1-4)GlcNAc(b1-2)Man(a1-3)[Neu5Ac(a2-6)Gal(b1-4)GlcNAc(b1-3)Gal(b1-4)GlcNAc(b1-3)Gal(b1-4)GlcNAc(b1-2)Man(a1-6)]GalNAc
# Method in brief: as §1
# [19] = molecular target: Neu5Ac(a2-6)GalNAc(b1-4)GlcNAc6S
# Method in brief: as §1
# [20] = molecular target: Neu5Gc(a2-3)Gal(b1-4)[Fuc(a1-3)]GlcNAc
# Method in brief: as §1
binder,measurement,setting,value
Pwp6 (Candida glabrata) (protein) MGSSHHHHHHSSGLVPRGSHMASANLPKLTNICQIPDNVKKTSGFKGEIRRIGLFPPGGDYTYLLKFPSTGSTASDTISLTTKPQLSTSGWFPSLFGHTYFIKADLLVYMVAYFVPTETGEYTFKLVNSDDAAVMYVGNPSAFPCGSIDTWPEPRKEDINVCDKISASTKLYMEKGLAYPVRLVWYNGGGDGQFNAQFIDPSGTTHTDWNGYVWQYDACTDCDYK,glycan array binding signal (z-score),[1],-0.252
same,glycan array binding signal (z-score),[2],-0.556
same,glycan array binding signal (z-score),[3],0.023
same,glycan array binding signal (z-score),[4],2.94
same,glycan array binding signal (z-score),[5],3.63
same,glycan array binding signal (z-score),[6],3.3
same,glycan array binding signal (z-score),[7],3.79
same,glycan array binding signal (z-score),[8],3.71
same,glycan array binding signal (z-score),[9],-0.863
same,glycan array binding signal (z-score),[10],-0.466
same,glycan array binding signal (z-score),[11],-0.603
same,glycan array binding signal (z-score),[12],-0.364
same,glycan array binding signal (z-score),[13],4.2
same,glycan array binding signal (z-score),[14],1.89
same,glycan array binding signal (z-score),[15],-0.179
same,glycan array binding signal (z-score),[16],-0.222
same,glycan array binding signal (z-score),[17],-0.266
same,glycan array binding signal (z-score),[18],8.45
same,glycan array binding signal (z-score),[19],0.14
same,glycan array binding signal (z-score),[20],-0.654
